GDH-TPI counter: GDH-TPI coupling enzyme inhibitors, primary screen, artefact control for M. tuberculosis FBA inhibitor project, biochemical, absorbance, full deck; GDH-TPI coupled enzyme counterscreen, NADH absorbance; 360,000 tested, 1.2% active; AID 588335, 2011; inhibition, % at 4.8 µM; in the data active = inhibition above about 30%;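 also: 0% = DMSO wells and 100% = wells lacking the enzyme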
Mtb bLac sens: beta-lactam sensitization of Mtb H37Rv, H37Rv. M. tuberculosis H37Rv growth with meropenem, percent inhibition. inhibition, % at 25 µM. 330,000 tested, 0.27% active; call rule not given here;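 also: growth measured after seven days incubation then overnight dye step; 0% = bacteria only wells and 100% = bacteria with antibiotic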
Mtb FBA inh: Mtb FBA enzyme inhibitors, primary screen, biochemical, fluorescence, strain H37Rv | Fructose-bisphosphate aldolase (Mycobacterium tuberculosis (strain ATCC 25618 / H37Rv)), … | purified M. tuberculosis FBA, fluorescence read-out | inhibition, % at 1 µM | 360,000 tested, 2.3% active | AID 588726, 2011; in the data active = inhibition above about 27%;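 also: 0% = vehicle and 100% = reference inhibitor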
DUSP3 inh: VHR1 phosphatase inhibitors, primary screen, biochemical, absorbance, uHTS; 290,000 tested, 0.52% active; inhibition, % at 13.3 µM; recombinant VHR phosphatase, pNPP absorbance; in the data active = inhibition above about 50%
Target sequence (P51452 whole entry, looked up): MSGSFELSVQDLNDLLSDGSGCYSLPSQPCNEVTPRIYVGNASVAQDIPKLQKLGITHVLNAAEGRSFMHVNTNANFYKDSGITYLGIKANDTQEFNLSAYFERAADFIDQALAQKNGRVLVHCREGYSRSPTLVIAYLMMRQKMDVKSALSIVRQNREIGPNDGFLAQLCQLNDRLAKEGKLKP
Mtb hypoxia inh: PubChem AID 1159583. M. tuberculosis hypoxia-regulated fluorescent reporter, fluorescence. fluorescence inhibition, % (no concentration beside the values). 300,000 tested, 0.1% active; in the data active = fluorescence inhibition mostly above about 23%, no sharp cut-off; inactive = mostly below about 17%
The depositor's hits bear a star; ? = inconclusive; / = not tested or not shown; + = active, no number. In the library only some 3.6% were active in any assay of this set; here they are far more common.

SMILES | GDH-TPI counter | Mtb bLac sens | Mtb FBA inh | DUSP3 inh | Mtb hypoxia inh
COc1ccc(C(=O)/C=C/Nc2cc(C)on2)cc1 | 41.0* | 0.1 | 0.3 | 2.3 | 11.5
O=C(COc1ccc(/C=N/NC(=O)c2ccccc2O)cc1)Nc1ccc([N+](=O)[O-])cc1 | 37.8* | 10.7 | 0.0 | -1.0 | /
CN(C)CCCN1C(=O)C(=O)/C(=C(/O)c2ccncc2)C1c1cccc(Br)c1 (configuration not stated) | 31.2* | -1.7 | -1.2 | -12.2 | 9.6
CCc1cc(=O)oc2c3c(cc(OCC(=O)NCCCn4ccnc4)c12)OC(C)(C)CC3 | 4.9 | -3.5 | 164.1* | 4.3 | /
COc1ccc(C=NNC(=O)C(=O)NCc2cccnc2)cc1 | / | / | / | / | 1.7
O=C(N/N=C/c1ccncc1)c1ccc(NS(=O)(=O)c2cccs2)cc1 | 18.5 | 5.6 | -4.5 | 14.5 | /
CCOC(=O)c1oc2nc(C(C)C)c3c(c2c1N)CC(C)(C)OC3 | -1.8 | / | 149.4* | 6.7 | /
COc1cc(C=NN2CCN(Cc3ccc(Cl)cc3)CC2)ccc1OC(C)=O | / | / | / | / | 6.7
COCCn1c(-c2cc(OC)c(OC)c(OC)c2)nc2nc3ccccc3nc21 | / | / | / | -11.9 | /
O=C(NCc1ccccc1)c1ccc(=O)oc1 | 104.1* | -3.4 | 0.3 | -14.6 | 3.7
COc1ccccc1-c1coc2c(CN3C(C)CCCC3C)c(O)ccc2c1=O (configuration not stated) | 5.7 | -3.5 | 19.8 | 2.3 | 3.0
O=C(Oc1c(-c2ccccc2)oc2ccccc2c1=O)c1ccccc1 | 17.7 | 99.7 | 2.4 | -8.9 | 0.9
COc1ccc(N2CCN(C(=O)c3ccc(S(=O)(=O)N4CCCC4)cc3)CC2)cc1 | 1.6 | -4.7 | 0.7 | 7.4 | 5.4
c1cnc2nc(-c3ccc4c(c3)OCO4)cn2c1 | 15.8 | -7.8 | 6.0 | 35.0 | 13.8
COC(=O)c1scc(C#N)c1NN=C(C#N)S(=O)(=O)c1ccc(Cl)cc1 | / | / | / | / | -5.2
Cc1ccc(C=NNC(=O)Cc2c(F)cccc2Cl)s1 | / | / | / | / | 13.4
Oc1ccccc1C=Nc1ccccc1-c1nc2ccccc2[nH]1 | 17.8 | -1.4 | 128.1* | 16.9 | 8.3
CCOc1ccc(-n2nc3ccc(NC(=O)CC)cc3n2)cc1 | 8.4 | 3.3 | + | 16.5 | 6.0
CCCc1cc(=O)[nH]c2nnc(SCC(=O)NC3CCCC3)n12 | -5.6 | 0.7 | 3.1 | / | 4.4
CC#CCN1c2ccccc2[C@]23CC(C(=O)OC)N(C(=O)OCC)C2=NC(C(=O)OC)=C(C(=O)OC)C13 (some centres not stated) | / | / | / | / | 0.9
COc1ccc(Nc2nc(-c3ccccc3)nc3ccccc23)cc1S(=O)(=O)N1CCOCC1 | 40.3* | -4.2 | 7.4 | 28.5 | -3.8
Cc1nc2ccccn2c(=O)c1NC(=O)COc1ccccc1 | 31.0* | / | 4.8 | / | /
c1coc(-c2nnc(-c3cccs3)o2)c1 | 6.4 | -20.2 | 149.5* | 1.2 | 10.4
Cc1cccc(NC(=O)Cn2c(=O)n(Cc3ccco3)c(=N)c3c4c(sc32)COC(C)(C)C4)c1 | 3.4 | 2.2 | -1.7 | 51.9* | /
C#C[C@]1(O)CCC2C3CCC4=CC(=O)CCC4C3CC[C@@]21CC (some centres not stated) | / | / | / | / | -7.5
SMILES | GDH-TPI counter | Mtb bLac sens | Mtb FBA inh | DUSP3 inh | Mtb hypoxia inh
COc1ccc(C(=O)/C=C/Nc2c(C)n(C)n(-c3ccccc3)c2=O)cc1OC | 35.0* | -8.8 | -1.5 | -2.4 | /
COc1ccc(C(=O)/C=C/NCc2ccc(C)cc2)cc1 | 44.1* | -2.8 | 0.1 | / | /
CCOC(=O)C1Nc2ccccc2C2c3ccccc3CC12 (configuration not stated) | 10.9 | 46.6 | 33.4* | / | 19.1
Cc1c(/C=N/NC(=O)C(NC(=O)c2ccc3c(c2)OCO3)C(C)C)c2ccccc2n1C (configuration not stated) | 37.9* | 0.8 | 2.2 | 5.1 | /
Cn1c(=N)c(S(=O)(=O)c2ccc(F)cc2)cc2c(=O)n3ccccc3nc21 | -5.2 | -5.1 | 10.1 | 20.8 | 3.7
Cc1cc(=O)oc2cc(OCC(=O)NCCCN3CCCC3=O)c(Cl)cc12 | 5.5 | -7.0 | 6.2 | 18.2 | 4.9
CC(=O)Nc1cccc2ncccc12 | 4.8 | -3.3 | 0.4 | 2.6 | 5.2
CCOc1cc(C=NNC(=O)CN2CCCCC2)ccc1O | / | / | / | / | 6.5
O=C1c2ccccc2NC(c2ccncc2)N1c1ccccn1 (configuration not stated) | 3.1 | 1.6 | 53.6* | 3.8 | 9.4
O=C(NCc1ccco1)c1ccc(Cl)c(S(=O)(=O)N2CCc3ccccc32)c1 | 6.1 | -6.3 | 2.5 | 55.6* | 0.4
COc1cccc(C=NNc2nccnc2Cl)c1O | / | / | / | / | 2.4

Compound activity (PubChem BioAssay)
